Compounds without any hit were thinned out: in the full panel of roughly 79,000, 15% have a hit. Rule as the data show it: active = growth inhibition above about 70%; inactive = the rest.
How the values were obtained:
[1] = NCI Yeast Anticancer Drug Screen. Data for the rad50 strain (AID 155);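 also: 0% = growth of vehicle-only cultures of the same strain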; details: S. cerevisiae rad50 strain growth inhibition; at 50.0 µM; stronger effect = higher value
How it was run: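 Compounds were tested on a yeast strain with an engineered DNA damage repair alteration; the reported value is growth inhibition normalised to vehicle treatment.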

[2] = NCI Yeast Anticancer Drug Screen. Data for the mec2-1 strain (AID 157); details: S. cerevisiae mec2-1 strain, at 50.0 µM, stronger effect = higher value
How it was run: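 Each compound was tested on mec2-1 yeast, a strain altered in DNA damage repair or cell cycle control. Growth inhibition is reported relative to vehicle.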

[3] = NCI Yeast Anticancer Drug Screen. Data for the sgs1 mgt1 strain (AID 161);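 also: 0% = growth of cultures given vehicle only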; details: S. cerevisiae sgs1 mgt1 strain, at 50.0 µM, stronger effect = higher value
How it was run: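 Test agents were incubated with a DNA-repair-mutant yeast strain. Growth was then read and compared against vehicle-treated controls.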

[4] = NCI Yeast Anticancer Drug Screen. Data for the cln2 rad14 strain (AID 165);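 also: 0% = growth equal to vehicle treated cultures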; details: S. cerevisiae cln2 rad14 strain, at 50.0 µM, stronger effect = higher value
How it was run: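 Test compounds were added to cln2 rad14 yeast cultures; inhibition of growth was then determined by comparison with vehicle treatment.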

[5] = NCI Yeast Anticancer Drug Screen. Data for the bub3 strain (AID 167); details: S. cerevisiae bub3 mutant strain, at 50.0 µM, stronger effect = higher value
How it was run: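 Growth of a checkpoint-deficient yeast mutant is measured after compound exposure. Values represent inhibition relative to vehicle.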

[6] = NCI Yeast Anticancer Drug Screen. Data for the mlh1 rad18 strain (AID 175); details: S. cerevisiae mlh1 rad18 strain growth inhibition; at 50.0 µM; stronger effect = higher value
How it was run: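 Inhibition values reflect reduced growth of mutant yeast versus vehicle-treated controls following compound exposure; the mutations affect DNA damage repair.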

Measured: growth inhibition

Cc1sc2nc3n(c(=O)c2c1C)N=C(c1ccccc1)CS3
inactive: [1] -29.4% | [2] -11.8% | [3] -33.3% | [4] 11.1% | [5] -31.4% | [6] -17.2%

COc1cc([N+](=O)[O-])c(C(=O)O)c(C(=O)O)c1OC
inactive: [1] 9.8% | [2] -5.55% | [3] 3.7% | [4] -2.2% | [5] 1.7% | [6] 1.15%

N#C/C(=C1\N=C(c2ccccc2O)Oc2ccccc21)c1ccc([N+](=O)[O-])cc1
inactive: [1] 6.85% | [2] -11.9% | [3] 13.1% | [4] -0.7% | [5] 4.35% | [6] -13.6%

Cn1c(=O)[nH]c2c(c1=O)CCCS2
inactive: [1] 3.75% | [2] 6.4% | [3] 20.4% | [4] 0.65% | [5] -19.6% | [6] -10.1%

O=C(O)CNC(=O)NNc1ccccc1
inactive: [1] -4.75% | [2] -7.6% | [3] -11% | [4] 28.3% | [5] -10.3% | [6] -12.7%

CC(O)CNc1ncnc2ccccc12 (stereo not drawn)
inactive: [1] -13.5% | [2] -12.2% | [3] -3.15% | [4] -5.1% | [5] 9.15% | [6] 4.05%

CC1(C)CC(=O)C2=C(C1)NC(SSC1=C(C#N)C(c3ccc(F)cc3)C3=C(CC(C)(C)CC3=O)N1)=C(C#N)C2c1ccc(F)cc1 (stereo not drawn)
inactive: [1] -22.4% | [2] -12.8% | [3] -12.4% | [4] 55.5% | [5] -26.2% | [6] -25.8%

CC1CCC(NC2=NCCO2)C(C)C1 (stereo not drawn)
inactive: [1] -20.4% | [2] 0.4% | [3] -3.85% | [4] -29.4% | [5] -14.1% | [6] -3.35%

CCCCCCCCCCCCCCCCCCNC(=O)Nc1ccccc1
inactive: [1] 3.1% | [2] 7.05% | [3] -2.75% | [4] -7.65% | [5] -4.05% | [6] 15.3%

Cc1nccnc1N1CCCCC1
inactive: [1] 19.7% | [2] -0.75% | [3] -5.8% | [4] 15.9% | [5] 1.9% | [6] -11.3%

OCCN(CCO)c1ccc(-n2cnc3c(=S)nc[nH]c32)cc1
inactive: [1] -3.1% | [2] -3% | [3] 5.55% | [4] -43.8% | [5] 8.35% | [6] -4.15%

CCn1c(=O)c(C#N)c2n(CC)c3ccccc3n2c1=O
inactive: [1] 39.5% | [2] 13.8% | [3] 19.4% | [4] 10.2% | [5] 20.9% | [6] 30%

CCCNS(=O)(=O)c1ccccc1C(=O)NC1CCCCC1
inactive: [1] 3.25% | [2] -9.9% | [3] 4.05% | [4] 10.8% | [5] -19.7% | [6] 22.2%

O=C(Nc1cc(C(F)(F)F)ccc1Cl)c1ccccc1F
inactive: [1] 17.1% | [2] 29.1% | [3] -6.95% | [4] -9.15% | [5] 34.9% | [6] 18.6%

CC1OC(CO)C2OC(C)OCC2O1 (stereo not drawn)
inactive: [1] -14.2% | [2] -13.9% | [3] -12.8% | [4] -18.1% | [5] 5.75% | [6] 3.95%

COC(=O)C1(C(=O)OC)C/C(C)=C(/C)SCCCS1
inactive: [1] -12.7% | [2] -5.6% | [3] -14.8% | [4] 19.9% | [5] -23.1% | [6] -26.4%

O=C1C(O)=C(Cl)C(=O)C(O)=C1Cl.[Zn+2]
inactive: [1] -40.5% | [2] -25.8% | [3] -10.2% | [4] -9.1% | [5] -16.9% | [6] -26.8%

CC1(C)C2CC3C(=CCC4C(=O)C5CC=C6C(CC7CC6C7(C)C)C5C(=O)C43)C1C2 (stereo not drawn)
inactive: [1] 23.6% | [2] -6.1% | [3] 14% | [4] -20% | [5] -5.2% | [6] -1.65%

CCOC(=O)c1nc(N(C)C)oc(=O)c1C
inactive: [1] 25.1% | [2] 33.1% | [3] 28.1% | [4] -0.7% | [5] 18.6% | [6] 13.6%

COc1ccc(/C=N/N2CCN(/N=C/c3ccc(OC)c(O)c3)CC2)cc1O
inactive: [1] 22.1% | [2] 4.5% | [3] 15.1% | [4] 28.6% | [5] 1.05% | [6] 9.85%

COc1ccc(OCC(=O)N2CCCCC2)cc1
inactive: [1] -2.95% | [2] -11.6% | [3] 0% | [4] -40.2% | [5] 13.2% | [6] -1.65%

CN(C)/C=N/NC(=O)C(O)(c1ccccc1)c1ccccc1
inactive: [1] -7.45% | [2] 9.8% | [3] -7.85% | [4] -0.25% | [5] 1.55% | [6] 7.15%

N=C(N)Cn1cnc2ccccc21
inactive: [1] -13.7% | [2] -10.3% | [3] -9.65% | [4] 14.9% | [5] 3.8% | [6] -18.4%

CN(C)CCN(C)CC(C)(C)C(=O)/C=C/c1ccccc1
inactive: [1] -26% | [2] 2.55% | [3] -21.6% | [4] -5.95% | [5] -7.15% | [6] -15.4%

C/C=C\c1ccc2oc(-c3ccc4c(c3)OCO4)c(C)c2c1
inactive: [1] 3.2% | [2] 9.9% | [3] 6.15% | [4] -57.8% | [5] -4.6% | [6] -11.3%

CCCN(CCC)CCc1cc(C(C)=O)n(S(=O)(=O)c2ccc(C)cc2)c1
inactive: [1] -10.2% | [2] -17.8% | [3] 0.3% | [4] 19.6% | [5] -7.35% | [6] 21.4%

COC(=O)CCSC(=S)NCc1ccccc1
inactive: [1] -14.4% | [2] -30.1% | [3] -20% | [4] -222% | [5] -3.45% | [6] -12.7%

CCCCN=C(N)N=C(N)N
inactive: [1] 6.7% | [2] 2.75% | [3] 0.75% | [4] -7.45% | [5] -5.15% | [6] 4.05%

O=C1C(CN2CCCCC2)CCC1CN1CCCCC1 (stereo not drawn)
inactive: [1] 23.9% | [2] 15% | [3] 30.8% | [4] 9.95% | [5] 14.1% | [6] 51.5%

O=C(c1ccncc1)C(C(c1ccccc1)N1CCOCC1)N1CCOCC1 (stereo not drawn)
inactive: [1] 25.8% | [2] 8.25% | [3] 34% | [4] 39.5% | [5] 13.6% | [6] 4.4%

CCNC(=O)Oc1cccc(NC(=O)CC)c1
inactive: [1] 3.2% | [2] -4.2% | [3] -0.25% | [4] -14.2% | [5] 3.65% | [6] 3.7%

Cc1cc(C)c(NC(=O)Nc2cccc(Cl)c2)c(C)c1
inactive: [1] -0.85% | [2] 17.3% | [3] 1.7% | [4] -4% | [5] 3.35% | [6] -17.1%

O=S(=O)(c1ccc(I)cc1)c1ccc(I)cc1
inactive: [1] 22.6% | [2] 0.1% | [3] -9.15% | [4] 5.2% | [5] 5.35% | [6] 3.7%

Cc1c(CCCl)c(=O)n2c([nH]c3ccccc32)c1C#N
inactive: [1] 56.5% | [2] -56.5% | [3] 18.6% | [4] 5.2% | [5] -52.1% | [6] 62%

O=C(c1ccccc1)c1ccc(N2CCOCC2)cc1
inactive: [1] -29.4% | [2] -44.9% | [3] 24.4% | [4] 4.75% | [5] -7.85% | [6] -5.7%

O=C(/C=C/c1ccc(Cl)cc1)c1cc(Cl)ccc1O
inactive: [1] -14.4% | [2] -25.3% | [3] -13.8% | [4] -27.8% | [5] 16.2% | [6] -10.2%

Nc1c(Cl)ncnc1Nc1ccc(O)cc1
inactive: [1] -3.85% | [2] -1.2% | [3] 5.2% | [4] 5.8% | [5] 24.8% | [6] 1.4%

c1ccc(CNc2cnccn2)cc1
inactive: [1] -20.5% | [2] 10.7% | [3] -7.75% | [4] -22.1% | [5] -3.7% | [6] -4.95%

Source: PubChem BioAssay (NCI)
